{
  "source": "PubChem BioAssay AID2530",
  "about": "(National Center for Advancing Translational Sciences (NCATS), 2010)",
  "note": "Records with an inconclusive call do not appear. Calls of active or inactive are those of the source. The call rests on the fitted dose curve; in most records, active means well fitted inhibition curve with a large enough effect; inconclusive means small, poorly fitted or top-dose-only effect; inactive means flat fitted curve, though single readings scatter. Potency means the concentration at half of the fitted maximal effect.",
  "data": [
    {"target": "Luciferin 4-monooxygenase (Photuris pensylvanica) (UniProt Q27757)", "experiment": "Secondary Assay for Luciferase (Kinase-Glo TM) Inhibition Counterscreen;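 on activity, negative = inhibition: 0% = DMSO only and -100% = 40 µM SIB 1757 full inhibition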", "conditions": "Kinase-Glo luciferase enzyme, luminescence; series mostly up to 58.1 µM; activity, negative = inhibition: at the top concentration", "description": "NIH Chemical Genomics Center [NCGC] Malcolm Walkinshaw, Hugh Morgan, Linda Gilmore University of Edinburgh, UK MLPCN Grant: 1 R03 MH085697-01 NCGC Assay Overview: Luciferase (Kinase-Glo, Promega Corporation) was assayed for its ability to generate light using ATP and luciferin as substrates. The ATP concentration in the assay (10 uM) was within the linear range of enzyme activity for the assay conditions used. This assay was used as an counter screen for human pyruvate kinase M2 isoform.\nNCGC Assay Protocol Summary: Four uL of substrate mix (final concentration, 50 mM imidazole pH 7.2, 50 mM KCl, 7 mM MgCl2, 10 uM ATP, 0.01% Tween 20, 0.05% BSA) was dispensed into white 1536 well plates. Twenty-three nL of compound was delivered by a pin tool and 2 uL of luciferase detection mix (Kinase-Glo, Promega)) was added. Following 8-minute incubation at ambient temperature, luminescence was measured by a ViewLux (Perkin Elmer) at 5 seconds exposure/plate. Data were normalized to the controls for basal activity (DMSO only) and 100% inhibition (40 uM SIB 1757) and curve fitting was performed using Hill equation.", "values": [
      {"smiles": "Cc1ccc(NS(=O)(=O)c2ccc3c(c2)CCCC(=O)N3)cc1C", "activity, negative = inhibition": "-3.49% (inactive)"},
      {"smiles": "Cc1ccccc1OC1=NS(=O)(=O)c2ccccc21", "activity, negative = inhibition": "-2.81% (inactive)"},
      {"smiles": "Cc1ccc(C(=O)N2c3ccccc3CC2C)o1", "note": "(stereo not given)", "Potency": "18.3 µM (active)"},
      {"smiles": "O=C1c2ccccc2C(=O)N1c1noc2ccccc12", "activity, negative = inhibition": "3.69% (inactive)"},
      {"smiles": "Nc1ncnc2c1ncn2C1OC(COP(=O)(O)O)C(O)C1O", "note": "(stereo not given)", "Potency": "4.61 µM (active)"},
      {"smiles": "Oc1ccc(C23CC4CC(CC(C4)C2)C3)cc1O", "activity, negative = inhibition": "-1.06% (inactive)"},
      {"smiles": "O=C1C=CC(=O)N1c1cccc(-c2ccccc2)c1", "activity, negative = inhibition": "-3.96% (inactive)"},
      {"smiles": "O=C1CCc2cc(S(=O)(=O)Nc3ccc(F)cc3)ccc2N1", "activity, negative = inhibition": "-1.28% (inactive)"},
      {"smiles": "COc1cccc(Cn2ncc3c4sc(S(C)=O)cc4n(C)c3c2=O)c1", "note": "(stereo not given)", "Potency": "inactive"},
      {"smiles": "O=C1CCc2cc(S(=O)(=O)Nc3ccc4ccccc4c3)ccc2N1", "activity, negative = inhibition": "-2.13% (inactive)"},
      {"smiles": "Cc1ccc(S(=O)(=O)/N=C2/C=C(Sc3ncn[nH]3)C(=O)c3ccccc32)c(C)c1", "activity, negative = inhibition": "-4.73% (inactive)"},
      {"smiles": "COc1ccc(OC2=NS(=O)(=O)c3ccccc32)cc1", "activity, negative = inhibition": "-2.4% (inactive)"},
      {"smiles": "Cc1ccc(NS(=O)(=O)c2cc3c(cc2-c2ccccc2)NC(=O)CO3)cc1C", "activity, negative = inhibition": "-0.564% (inactive)"},
      {"smiles": "Cc1ccc(NS(=O)(=O)c2cc3c(cc2C)NC(=O)CO3)cc1C", "activity, negative = inhibition": "-0.951% (inactive)"},
      {"smiles": "Nc1ccc2nc(-c3ccccc3)sc2c1", "Potency": "11.6 µM (active)"},
      {"smiles": "O=C1CCc2cc(S(=O)(=O)Nc3ccncc3)ccc2N1", "activity, negative = inhibition": "-2.9% (inactive)"},
      {"smiles": "COc1cccc(OC2=NS(=O)(=O)c3ccccc32)c1", "activity, negative = inhibition": "2% (inactive)"},
      {"smiles": "COc1ccccc1NS(=O)(=O)c1ccc2c(c1)CCC(=O)N2", "activity, negative = inhibition": "1.44% (inactive)"},
      {"smiles": "COc1ccc(-c2cn3ccc(C)cc3n2)cc1", "Potency": "8.19 µM (active)"},
      {"smiles": "O=C1c2ccccc2C(=O)N1c1ccccn1", "activity, negative = inhibition": "1.24% (inactive)"},
      {"smiles": "CC(=O)Nc1cccc(S(=O)(=O)Nc2ccc(C)c(C)c2)c1", "activity, negative = inhibition": "-3.96% (inactive)"},
      {"smiles": "O=S1(=O)N=C(Oc2ccccc2Cl)c2ccccc21", "activity, negative = inhibition": "0.85% (inactive)"},
      {"smiles": "Cc1ccc(NS(=O)(=O)c2ccc3c(c2)CCO3)cc1C", "activity, negative = inhibition": "2.64% (inactive)"},
      {"smiles": "Cc1sc2nc(CN3CCN(c4ccc(O)cc4)CC3)[nH]c(=O)c2c1C", "activity, negative = inhibition": "0.226% (inactive)"},
      {"smiles": "Cc1ccc(NS(=O)(=O)c2cc3c(cc2F)NC(=O)CC3)cc1C", "activity, negative = inhibition": "2.32% (inactive)"},
      {"smiles": "O=C(Nc1cccc(O)c1)C(=O)Nc1ccccn1", "Potency": "20.6 µM (active)"},
      {"smiles": "Cc1ccccc1N=CC1=C(O)c2ccccc2C1=O", "Potency": "11.6 µM (active)"},
      {"smiles": "O=C(COC(=O)CCC(=O)c1ccc(F)cc1)Nc1ccc(F)cc1F", "activity, negative = inhibition": "-4.06% (inactive)"},
      {"smiles": "c1ccc2nc(-c3nc4ccccc4[nH]3)ccc2c1", "Potency": "5.8 µM (active)"},
      {"smiles": "O=C1c2ccccc2C(=O)N1c1cccc2cccnc12", "activity, negative = inhibition": "-0.904% (inactive)"},
      {"smiles": "COc1cccc(NS(=O)(=O)c2ccc3c(c2)CCC(=O)N3)c1", "activity, negative = inhibition": "0.18% (inactive)"},
      {"smiles": "Cc1ccc(NS(=O)(=O)c2cc3c(cc2-c2ccsc2)NC(=O)CO3)cc1C", "activity, negative = inhibition": "-1.05% (inactive)"},
      {"smiles": "O=C1c2ccccc2C(=O)N1c1ccc(O)cc1", "activity, negative = inhibition": "-1.83% (inactive)"},
      {"smiles": "O=C1NS(=O)(=O)c2ccccc21", "activity, negative = inhibition": "1.52% (inactive)"},
      {"smiles": "Cc1ccc(N2C(=O)c3ccccc3C2=O)c(C)c1", "activity, negative = inhibition": "-3.43% (inactive)"},
      {"smiles": "Cc1ccc(C)c(OC2=NS(=O)(=O)c3ccccc32)c1", "Potency": "inactive"},
      {"smiles": "Cc1ccc(C(=O)/C=C/C(=O)c2ccc(C)cc2)cc1", "activity, negative = inhibition": "-0.776% (inactive)"},
      {"smiles": "O=C1CCc2cc(S(=O)(=O)Nc3ccccc3Cl)ccc2N1", "activity, negative = inhibition": "-4.09% (inactive)"},
      {"smiles": "Cc1ccc(NS(=O)(=O)c2ccc3[nH]c(=O)[nH]c3c2)cc1C", "activity, negative = inhibition": "-1.28% (inactive)"},
      {"smiles": "CN(C)c1cccc(S(=O)(=O)N2CCN(S(=O)(=O)c3ccc4c(c3)OCCO4)CC2)c1", "activity, negative = inhibition": "-3.54% (inactive)"}
    ]}
  ]
}
